# Source: ChEMBL document CHEMBL2218924, “A broad activity screen in support of a chemogenomic map for kinase signalling research and drug discovery” (Biochem J, 2013)
# Molecular target: T1, NUAK family SNF1-like kinase 1 (Homo sapiens) (UniProt O60285)
# T1 sequence (whole entry): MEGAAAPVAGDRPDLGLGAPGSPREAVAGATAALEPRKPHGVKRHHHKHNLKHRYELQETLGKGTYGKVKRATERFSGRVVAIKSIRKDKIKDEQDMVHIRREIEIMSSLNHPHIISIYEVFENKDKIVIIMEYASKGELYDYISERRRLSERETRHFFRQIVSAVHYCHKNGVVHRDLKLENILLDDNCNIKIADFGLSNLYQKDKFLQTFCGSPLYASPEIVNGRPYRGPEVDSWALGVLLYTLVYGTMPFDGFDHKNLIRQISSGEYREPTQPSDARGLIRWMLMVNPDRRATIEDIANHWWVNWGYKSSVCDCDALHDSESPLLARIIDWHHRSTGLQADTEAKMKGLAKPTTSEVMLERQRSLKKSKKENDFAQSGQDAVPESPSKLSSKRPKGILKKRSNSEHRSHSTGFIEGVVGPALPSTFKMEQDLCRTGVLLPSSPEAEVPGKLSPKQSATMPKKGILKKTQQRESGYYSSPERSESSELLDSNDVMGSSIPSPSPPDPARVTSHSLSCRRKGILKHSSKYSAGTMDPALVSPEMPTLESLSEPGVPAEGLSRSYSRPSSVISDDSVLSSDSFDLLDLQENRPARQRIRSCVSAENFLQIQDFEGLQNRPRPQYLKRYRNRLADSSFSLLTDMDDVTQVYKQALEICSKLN
# Conditions: at 10 µM
row,SMILES,residual activity
1,O=C1Nc2ccc(Br)cc2/C1=C\c1cc2c([nH]1)CCCC2,74%
2,C[C@@H](N)[C@H]1CC[C@H](C(=O)Nc2ccncc2)CC1,91%
3,c1ccc(-c2n[nH]c3c2oc2ccccc23)cc1,65%
4,COc1cc2ncc(-c3ccccc3)nc2cc1OC,77%
5,Cc1nc(-c2ccccc2)c(-c2ccncc2)o1,88%
6,Cc1cc(Nc2nc(-c3ccccc3)nc3ccccc23)n[nH]1,-1%
7,CCN(CC)C(=O)c1ccc(Nc2nc(OCC3CCCCC3)c3nc[nH]c3n2)cc1,4%
8,COc1cc2ncnc(Nc3ccc(O)c(Br)c3)c2cc1OC,36%
9,COc1cccc(-c2cc(=O)c3ccccc3o2)c1N,93%
10,Oc1n[nH]c2nnc(-c3c(-c4ccccc4)nn4ccccc34)cc12,45%
11,Cc1cc2ncc(-c3ccccc3)nc2cc1C,94%
12,CN(C)CCCn1cc(C2=C(c3c[nH]c4ccccc34)C(=O)NC2=O)c2ccccc21,11%
13,CO[C@@H]1[C@H](N(C)C(=O)c2ccccc2)C[C@H]2O[C@]1(C)n1c3ccccc3c3c4c(c5c6ccccc6n2c5c31)C(=O)NC4,7%
14,COc1ccc(S(=O)(=O)N(CCO)c2ccccc2CN(C)C/C=C/c2ccc(Cl)cc2)cc1,75%
15,O=C1NC(=O)c2c1c1c3ccccc3[nH]c1c1[nH]c3cc(Br)ccc3c21,45%
16,COc1cc2ncnc(Nc3ccc(NC(=O)c4ccccc4)cc3)c2cc1OC,86%
17,NC(=O)c1ccc2[nH]c(-c3ccc(Oc4ccc(Cl)cc4)cc3)nc2c1,85%
18,O=Nc1c(-c2c(O)[nH]c3ccccc23)[nH]c2ccccc12,7%
